# Active and inactive are the calls of the source. Cut-off read from the data, not from the text of the source: active = inhibition above about 50%; inactive = the rest.
# Target: Vascular endothelial growth factor receptor 2 (Homo sapiens) (UniProt P35968)
# Assay: Biochemical primary assay, inhibitors of H. sapiens VEGFR2, LANCE Ultra time-resolved FRET readout, NPC library (AID 1117353)
# Settings: LANCE Ultra TR-FRET kinase assay; at 20 µM (top of the series)
# Vascular endothelial growth factor receptor 2 (Homo sapiens), sequence (P35968 whole entry, looked up): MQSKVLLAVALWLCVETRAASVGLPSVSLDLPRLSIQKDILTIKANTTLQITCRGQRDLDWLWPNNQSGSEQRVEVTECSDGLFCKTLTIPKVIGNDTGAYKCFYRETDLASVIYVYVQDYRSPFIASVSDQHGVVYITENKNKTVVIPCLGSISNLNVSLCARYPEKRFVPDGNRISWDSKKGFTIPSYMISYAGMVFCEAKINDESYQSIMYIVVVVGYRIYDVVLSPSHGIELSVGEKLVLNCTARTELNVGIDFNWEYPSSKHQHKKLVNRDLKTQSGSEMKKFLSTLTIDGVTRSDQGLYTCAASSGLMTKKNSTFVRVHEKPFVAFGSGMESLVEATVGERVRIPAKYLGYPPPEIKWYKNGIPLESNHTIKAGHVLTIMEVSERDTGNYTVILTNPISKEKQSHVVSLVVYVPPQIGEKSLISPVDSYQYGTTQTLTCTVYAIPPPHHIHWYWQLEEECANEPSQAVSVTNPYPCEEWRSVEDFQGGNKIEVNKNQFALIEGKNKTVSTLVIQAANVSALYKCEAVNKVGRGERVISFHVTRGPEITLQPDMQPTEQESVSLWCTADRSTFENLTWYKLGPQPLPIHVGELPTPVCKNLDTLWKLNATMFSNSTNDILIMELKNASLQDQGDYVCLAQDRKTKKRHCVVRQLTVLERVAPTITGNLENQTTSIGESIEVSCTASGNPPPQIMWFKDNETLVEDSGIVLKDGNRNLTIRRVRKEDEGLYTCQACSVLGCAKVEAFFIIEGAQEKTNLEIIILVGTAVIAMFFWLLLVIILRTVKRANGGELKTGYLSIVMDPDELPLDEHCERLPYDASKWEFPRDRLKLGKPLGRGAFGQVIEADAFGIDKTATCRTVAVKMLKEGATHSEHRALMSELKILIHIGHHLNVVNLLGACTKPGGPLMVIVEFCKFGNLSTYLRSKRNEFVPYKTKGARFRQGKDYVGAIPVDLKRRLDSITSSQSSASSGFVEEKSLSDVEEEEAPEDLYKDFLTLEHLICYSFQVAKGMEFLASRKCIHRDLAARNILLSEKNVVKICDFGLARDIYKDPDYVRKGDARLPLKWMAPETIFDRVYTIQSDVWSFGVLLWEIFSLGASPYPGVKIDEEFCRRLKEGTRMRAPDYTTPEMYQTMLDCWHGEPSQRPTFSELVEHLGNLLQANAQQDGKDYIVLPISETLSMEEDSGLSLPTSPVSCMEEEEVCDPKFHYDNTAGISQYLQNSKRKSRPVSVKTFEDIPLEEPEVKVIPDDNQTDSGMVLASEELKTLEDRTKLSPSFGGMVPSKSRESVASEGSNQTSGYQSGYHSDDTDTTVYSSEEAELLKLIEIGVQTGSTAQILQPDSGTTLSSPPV
row,SMILES,inhibition
1,COC(=O)[C@H]1[C@H]2C[C@@H]3c4[nH]c5cc(OC)ccc5c4CCN3C[C@H]2C[C@@H](OC(=O)/C=C/c2ccc(O)c(OC)c2)[C@@H]1OC,16.4% (inactive)
2,O=C1c2c(O)ccc(O)c2C(=O)c2c(NCCNCCO)ccc(NCCNCCO)c21,-38% (inactive)
3,O=c1[nH]c(=O)n([C@H]2C[C@H](O)[C@@H](CO)O2)cc1F,-21.7% (inactive)
4,C=CC(=O)Nc1cc2c(Nc3ccc(F)c(Cl)c3)ncnc2cc1OCCCN1CCOCC1,98.7% (active)
5,COC(=O)Nc1nc2ccc(Sc3ccccc3)cc2[nH]1,6% (inactive)
6,CN(C)c1ccc2nc3ccc(=[N+](C)C)cc-3sc2c1,-6.83% (inactive)
7,COc1cc2c(c(OC)c1OC)-c1ccc(OC)c(=O)cc1[C@@H](NC(C)=O)CC2,-20.7% (inactive)
8,O=C(O)c1ccc(-n2nc(-c3ccccc3O)nc2-c2ccccc2O)cc1,-16.1% (inactive)
9,COc1ccc2cc1Oc1ccc(cc1)C[C@H]1c3c(cc4c(c3Oc3cc5c(cc3OC)CCN(C)[C@@H]5C2)OCO4)CCN1C,30.3% (inactive)
10,CNC(=O)c1ccccc1Sc1ccc2c(/C=C/c3ccccn3)n[nH]c2c1,100% (active)
11,CC(C)(C)C1CCC(CC2=C(O)c3ccccc3C(=O)C2=O)CC1 (stereo unspecified),-21.1% (inactive)
12,Oc1c(I)cc(I)c2cccnc12,0.24% (inactive)
13,CC[C@@]1(O)C(=O)OCc2c1cc1n(c2=O)Cc2c-1nc1ccccc1c2/C=N/OC(C)(C)C,18.1% (inactive)
14,O=C(Nc1ccc([N+](=O)[O-])cc1Cl)c1cc(Cl)ccc1O,5.08% (inactive)
15,CCN(CC)CCOc1ccc(/C(=C(\Cl)c2ccccc2)c2ccccc2)cc1,-7.53% (inactive)
16,S=c1nc[nH]c2nc[nH]c12,15.9% (inactive)
17,CCN(CC)CCNc1ccc(CO)c2sc3ccccc3c(=O)c12,7.72% (inactive)
18,CC(C)C[C@H](NC(=O)[C@H](CCc1ccccc1)NC(=O)CN1CCOCC1)C(=O)N[C@@H](Cc1ccccc1)C(=O)N[C@@H](CC(C)C)C(=O)[C@@]1(C)CO1,21.4% (inactive)
19,[O-][n+]1ccccc1SSc1cccc[n+]1[O-],-17.4% (inactive)
20,COc1c(C)c2c(c(O)c1C/C=C(\C)CCC(=O)OCCN1CCOCC1)C(=O)OC2,-1.65% (inactive)
21,CC[C@]1(O)C[C@@H]2CN(CCc3c([nH]c4ccccc34)[C@@](C(=O)OC)(c3cc4c(cc3OC)N(C)[C@H]3[C@@](O)(C(=O)OC)[C@H](OC(C)=O)[C@]5(CC)C=CCN6CC[C@]43[C@@H]65)C2)C1,-21.1% (inactive)
22,Cc1cc(O)c2ccccc2c1O,50% (active)
23,O=C(CCCCCCC(=O)Nc1ccccc1)NO,-32.6% (inactive)
24,COC(=O)Nc1nc2ccc(C(=O)C3CC3)cc2[nH]1,69.1% (active)
25,Cc1ccccc1C(=O)Nc1ccc(C(=O)N2CCCC(N(C)C)c3ccccc32)cc1 (stereo unspecified),41.5% (inactive)
26,COC(=O)Nc1nc2ccc(S(=O)c3ccccc3)cc2[nH]1 (stereo unspecified),8.1% (inactive)
